Results on 26 sequences are retold here after the supplement of paper PMC11417369.

In all, about 25,000 sequences were measured (“ln(normalized median fluorescence intensity)”: median about 7.1, highest 2% from about 10 on). Many of the other results were omitted from the sample, so the highest values are more common in it than they were.

The subject of the assay is PfSIP2 AP2 domain 1 (GST-tagged). The assay can be described thus: gcPBM binding intensity (ln(normalized median fluorescence intensity)); higher = stronger DNA binding. In outline: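 In this array assay, P. falciparum DNA-binding domains with a GST tag, expressed in E. coli, were applied for 1 h to primer-extended double-stranded 36-bp intergenic genomic probes and negative controls on an Agilent 4 × 180k array. Bound protein was visualised with Alexa488 anti-GST antibody at 488 nm. Binding intensity is the highest Masliner-normalised natural-log median intensity across replicate spots of either probe orientation.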
As for “TTATTTATTCTATGTGCATGTTATTTTTTTTTTTCG [TGCATGCA_site262]”, the “gcPBM binding intensity (ln)” value is 7.6.

As for TTTTTGTTACCTATTGTGCACTTCATATAAATTAAA, the “gcPBM binding intensity (ln)” value is 10.8. As for “AATGTGATAATATACACACACGCATATATATATATA [CACACA_site323]”, the “gcPBM binding intensity (ln)” value was found to be 9.89. For “AACATTATTTTGTGTACACATTCGGTTATATTATAT [CACACA_site5628]”, the “gcPBM binding intensity (ln)” value came to 7.31. For the sequence TAAAAAATTAATAAAGTGCATAAATATTACAATATT, the “gcPBM binding intensity (ln)” value came to 8.14. Regarding “ATATTATATATATACACACACACATGCATGCACCTA [CACACA_site106]”, the “gcPBM binding intensity (ln)” value came out at 11.1. On to “ATATCAAATTCTGAAACACACAAAATTACACCTCTA [CACACA_site169]”, for which the “gcPBM binding intensity (ln)” value worked out at 7.06. In the case of ATTATTTTTTTTGAAGTGCAATATTATTTTTAATCA, the “gcPBM binding intensity (ln)” value was 8.2.

Turning to TTTTTTTTTTTGTGGGTGCGTTTATAAAAACAGGAA, the “gcPBM binding intensity (ln)” value came to 11.1.

Consider “CGCATATTTTATGTTTGTACTCATATGAATATCATA [XGTACX_site4717]”, for which the “gcPBM binding intensity (ln)” value was found to be 6.97. Under “TTTTTTTATATTATACGCACTAATATATATATATAT [XGTACX_negctrl_site40]” stands 8.94. On to “AAAAATAATCATTAGGTGCAAAAAATATATATATAT [GTGCAC_site9631]”, for which the “gcPBM binding intensity (ln)” value was 9.96. Turning to “AGACCTTTAATTTGTGTGCACATAATTAGTGTACAT [GTGCAC_site9434]”, the “gcPBM binding intensity (ln)” value came to 8.49. To “GTAATATTAAAATATACACACATAGAATATATATAT [CACACA_site4391]” belongs 8.8. As to “AAATACTTAACATTGGTGCATATTTGTAAAATTATT [GTGCAC_site9515]”, the “gcPBM binding intensity (ln)” value is 10.7. Regarding “TATTTTATCATTTGCACACGCACACCCACATAAAAA [CACACA_site354]”, the “gcPBM binding intensity (ln)” value was 8.03. Consider “ATTATGCACCAACACACACACACACTCCTAAAAAAT [CACACA_site8822]”, for which the “gcPBM binding intensity (ln)” value worked out at 11.1. Under “TGCATTTTACTTGTTACACACATATAAAATTAACCA [CACACA_site7387]” stands 7.11; under “AATAGGTGCCTTTTTTCACACACATGTCAACTAAAT [CACACA_site8846]”, 9.34.

For “TTTGTAACTTCTTTCACACATATATATATATATATA [CACACA_site5603]”, the “gcPBM binding intensity (ln)” value worked out at 9.76. For the sequence “TTATATGCATAAAAAGGTACACATATATAAATAAAT [XGTACX_site6894]”, the “gcPBM binding intensity (ln)” value worked out at 7.12. On to “AATAATGAATTGAAATGTACATATTTTTATTAATAC [XGTACX_site8899]”, for which the “gcPBM binding intensity (ln)” value was determined as 7.15.

With “ATAATGAAAACAAGCACACATACATAAAATAAAATA [CACACA_site3257]”, the “gcPBM binding intensity (ln)” value was found to be 7.04. On to “TCACCATATAAACGTGCACACTACAAAAATATATAA [CACACA_site5413]”, for which the “gcPBM binding intensity (ln)” value turned out to be 11.

With “TTTAATTTATATTTTGTGCACATCTTATTATATATA [GTGCAC_site9630]”, the “gcPBM binding intensity (ln)” value is 9.58. Consider “AAAATATAATATAATGCACACATAAAAAAAAAAAAA [CACACA_site7989]”, for which the “gcPBM binding intensity (ln)” value was 7.19.
